In PubChem BioAssay (EPA / NIEHS) one finds outcome and AC50 data, which are given here for 18 molecules.

As a reminder, the AC50 is the concentration giving half of the maximal activity seen.

Several values for one entry are separate records, joined by “and”; a condition that tells them apart may be missing. Identical values can stand only once. Some compounds were tested as several samples or in several runs, with calls that do not always agree. Activity calls are given as the source filed them. How the source made its calls: active means hit-call score of the fitted dose curve at least 0.9, where 1 is the maximum; inactive means score below 0.9.

The target of this test is Hypoxia-inducible factor 1-alpha (Homo sapiens) (UniProt Q16665). Description: ATG_HIF1a_CIS: Attagene CIS-FACTORIAL HepG2 Assay for human Hypoxia Inducible Factor 1 (HIF1A) (AID 2282951). The conditions noted are these: HepG2 Attagene cis-factorial HIF1a reporter transcription; actives raise or lower the signal. In outline: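 Activity is fitted in both directions relative to DMSO. Reporter transcripts are read by RT-PCR, fluorescent primer extension and capillary electrophoresis after 24 h chemical treatment. The cells are HepG2 carrying transiently transfected cis-element-driven reporter units responding to endogenous factors.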
Chain of Hypoxia-inducible factor 1-alpha (Homo sapiens) (Q16665 whole entry, looked up): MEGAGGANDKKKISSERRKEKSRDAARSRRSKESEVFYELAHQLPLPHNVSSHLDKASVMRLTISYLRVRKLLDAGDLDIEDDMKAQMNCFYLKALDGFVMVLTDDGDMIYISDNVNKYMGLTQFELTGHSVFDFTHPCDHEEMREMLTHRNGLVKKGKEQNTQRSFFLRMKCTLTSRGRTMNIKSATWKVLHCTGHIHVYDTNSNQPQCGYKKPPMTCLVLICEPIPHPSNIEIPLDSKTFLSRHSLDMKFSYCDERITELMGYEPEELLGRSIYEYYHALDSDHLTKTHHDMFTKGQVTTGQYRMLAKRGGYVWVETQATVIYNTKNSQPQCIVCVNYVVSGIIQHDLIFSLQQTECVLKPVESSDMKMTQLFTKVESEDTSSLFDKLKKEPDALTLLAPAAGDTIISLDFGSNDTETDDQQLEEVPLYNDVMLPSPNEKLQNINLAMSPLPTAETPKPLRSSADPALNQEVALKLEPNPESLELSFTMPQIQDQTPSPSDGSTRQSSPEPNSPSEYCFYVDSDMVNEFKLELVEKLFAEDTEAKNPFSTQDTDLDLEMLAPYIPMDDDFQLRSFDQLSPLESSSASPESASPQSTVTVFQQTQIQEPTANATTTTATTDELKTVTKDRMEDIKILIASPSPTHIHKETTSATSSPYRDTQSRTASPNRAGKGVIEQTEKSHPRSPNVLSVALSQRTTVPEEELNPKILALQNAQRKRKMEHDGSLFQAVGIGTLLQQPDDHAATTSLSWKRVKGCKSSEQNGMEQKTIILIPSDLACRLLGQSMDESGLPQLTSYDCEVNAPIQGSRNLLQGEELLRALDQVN
As to `CCCCOC(=O)[C@@H](C)Oc1ccc(Oc2ccc(C(F)(F)F)cn2)cc1`, the molecule was called inactive.
On the same count and under the same terms, the entry for `CCOC(=O)c1ccc(O)cc1` is “inactive”; for `COC(=O)c1ccccc1S(=O)(=O)NC(=O)Nc1nc(OC(F)F)cc(OC(F)F)n1` it is “inactive”; for `COC(=O)c1cccc(C)c1S(=O)(=O)NC(=O)Nc1nc(OCC(F)(F)F)nc(N(C)C)n1` it is “inactive”.
As to `CCC(O)=C1C(=O)CC(C(=O)O)CC1=O` (stereo unspecified), the outcome was inactive.
In the case of `CCCCOC(=O)C(C)Oc1ccc(Oc2ccc(C(F)(F)F)cn2)cc1` (stereo unspecified), the call was inactive.
As to `COC(=O)CSc1cc(N=c2sc(=O)n3n2CCCC3)c(F)cc1Cl`, the molecule was classed as inactive.
As for `COc1nc(C)nc(NC(=O)NS(=O)(=O)c2ccccc2OCCCl)n1`, the result was inactive.
Regarding `N[C@@H](Cc1cc(I)c(Oc2ccc(O)c(I)c2)c(I)c1)C(=O)O`, the AC50 was 16.3 µM (active) and 19.5 µM (active) and 1.93 µM (active); the outcome was inactive.
With `CCCCC(CC)CN1C(=O)C2C3C=CC(C3)C2C1=O` (stereo unspecified), the AC50 was 50 µM (active).
As to `C[C@]12CC[C@@H]3c4ccc(O)cc4C[C@@H](CCCCCCCCCS(=O)CCCC(F)(F)C(F)(F)F)[C@H]3[C@@H]1CC[C@@H]2O` (stereo partly specified), the call was inactive.
Same read-out and setting: the entry for `CC(C)CCCCCCc1ccc(O)cc1` is “inactive”; for `O=C(c1ccc(O)cc1O)c1ccc(O)cc1O` it is “inactive”.
`CN(C)C(=O)Nc1ccc(Cl)c(Cl)c1`: the AC50 was 62.6 µM (active) and the molecule was classed as inactive.
`COCCO`: the result was inactive.
Take `N#CSCSc1nc2ccccc2s1`: the outcome was inactive.
On the same count and under the same terms, the entry for `CCOC(=O)COc1cc(-n2ncc(C(F)(F)F)c(C)c2=O)c(F)cc1Cl` is “inactive”.
Take `C#C[C@]1(O)CC[C@H]2[C@@H]3CCC4=CC(=O)CC[C@@H]4[C@H]3CC[C@@]21CC`: the AC50 was 3.15 µM (active) and the molecule was called inactive.
